Compound activity from PubChem.
A selection: hits, their analogues and other compounds. The true share with any hit is near 1.2%.
HIF act: HIF pathway transcriptional activation | U2OS HRE-luciferase reporter, luminescence; normalized: DMSO 0%, desferrioxamine 100% | activation, % at 7.5 µM (by protocol) | hit rate 0.32% among 300,000 | AID 1910;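 active = mean activation of at least 10% of the iron chelator positive control signal, with at least half of replicates also reaching 10%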
LANA-H2B inh: blocks KSHV LANA binding to histone H2A/H2B; Q9QR71; cell-free LANA-H2A/H2B peptide, fluorescence polarization; inhibition, % (concentration not given with the values); hit rate 0.6% among 320,000; in the data active = inhibition mostly above about 10%, no sharp cut-off; inactive = mostly below about 6.7%
Target sequence (Q9QR71 whole entry, looked up): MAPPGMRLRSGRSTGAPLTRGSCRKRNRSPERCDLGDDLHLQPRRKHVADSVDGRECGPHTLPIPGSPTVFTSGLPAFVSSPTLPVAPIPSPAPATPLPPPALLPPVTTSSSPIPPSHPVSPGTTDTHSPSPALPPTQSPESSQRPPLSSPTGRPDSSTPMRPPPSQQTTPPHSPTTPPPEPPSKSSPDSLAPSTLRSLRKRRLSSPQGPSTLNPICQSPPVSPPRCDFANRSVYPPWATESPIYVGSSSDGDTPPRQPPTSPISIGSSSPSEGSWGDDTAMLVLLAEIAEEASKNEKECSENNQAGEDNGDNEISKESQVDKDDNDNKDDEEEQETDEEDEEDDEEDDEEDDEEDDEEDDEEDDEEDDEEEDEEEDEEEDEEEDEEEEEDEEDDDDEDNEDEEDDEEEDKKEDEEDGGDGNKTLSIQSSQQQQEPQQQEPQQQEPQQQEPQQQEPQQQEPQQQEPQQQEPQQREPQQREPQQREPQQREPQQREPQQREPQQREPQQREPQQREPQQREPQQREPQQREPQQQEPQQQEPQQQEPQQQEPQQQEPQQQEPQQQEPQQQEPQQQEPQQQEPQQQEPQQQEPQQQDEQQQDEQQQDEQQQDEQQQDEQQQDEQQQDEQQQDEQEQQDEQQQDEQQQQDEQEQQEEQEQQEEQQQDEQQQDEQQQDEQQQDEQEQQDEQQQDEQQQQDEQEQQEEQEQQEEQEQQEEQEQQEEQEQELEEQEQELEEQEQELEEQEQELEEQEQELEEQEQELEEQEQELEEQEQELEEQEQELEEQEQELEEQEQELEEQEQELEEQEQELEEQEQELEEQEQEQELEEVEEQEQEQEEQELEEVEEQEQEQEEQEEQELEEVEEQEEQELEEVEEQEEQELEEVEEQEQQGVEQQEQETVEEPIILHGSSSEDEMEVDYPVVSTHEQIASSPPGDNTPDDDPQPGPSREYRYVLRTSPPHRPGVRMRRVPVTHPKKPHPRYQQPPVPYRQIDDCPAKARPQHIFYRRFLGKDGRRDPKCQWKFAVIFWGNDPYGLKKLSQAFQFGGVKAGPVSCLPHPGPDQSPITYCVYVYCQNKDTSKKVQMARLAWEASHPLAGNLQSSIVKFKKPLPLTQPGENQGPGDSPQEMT
Yeast superoxide: caloric restriction mimetics inhibiting age-related superoxide in yeast | S. cerevisiae aged cells, superoxide DHE fluorescence; stronger effect = lower value | superoxide response (% of plate mean), % at 10 µM | hit rate 0.18% among 330,000 | AID 2690;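 active = superoxide response under a set limit, about three screen SD below normal, cut at about 65% in these data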;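 also: yeast aged for seven days with compound at 30 °C before DHE staining; 100% = average MFI of all compound-treated wells on the plate with controls excluded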
HDAC3 inh: human HDAC3 inhibition; O15379; recombinant HDAC3, fluorogenic peptide/trypsin coupled, fluorescence; inhibition, % at 8.3 µM; hit rate 0.15% among 320,000; AID 2718; in the data active = inhibition above about 26%, passing the limit was not always enough
Superoxide pick: confirmation of caloric restriction mimetics inhibiting yeast age-related superoxide | shares compounds with Yeast superoxide | S. cerevisiae aging, superoxide DHE fluorescence; stronger effect = lower value | superoxide response (% of plate), % at 10 µM | hit rate 1% among 850;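 active = superoxide signal below 65% of the plate average of sample wells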;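 also: cells aged with compound for 7 days at 30 degrees C before staining; 100% equals mean DHE fluorescence of all compound wells on the plate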
DHE fluor count: counter-screen for compounds affecting DHE oxidation and fluorescence in yeast | shares compounds with Yeast superoxide | AID 435000 | S. cerevisiae BY4741, flow cytometry; stronger effect = lower value | 850 tested, under 10 active | fluorescence response, % at 10 µM;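 active = fluorescence response below 15%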;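 also: percent of the mean fluorescence averaged over all compound wells on the plate; lower means stronger quenching of DHE signal or ROS scavenging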
* marks the source's active call; other numbers are inactive results; nt = no result shown.

SMILES	HIF act	LANA-H2B inh	Yeast superoxide	HDAC3 inh	Superoxide pick	DHE fluor count
CCCn1c(=O)cc(N)n(-c2ccc(OC(F)(F)F)cc2)c1=O	2	-1	100	0	nt	nt
COc1ccc(C2(C(=O)NCCc3ccccc3)CCCC2)cc1OC	-22	-8	47*	-1	108	93
O=C(OC[C@@H]1CCCN2CCCC[C@H]12)c1cc2ccccc2oc1=O	0	1	95	-2	nt	nt
Cn1c(=O)c(C(=O)NNC(=O)c2ccccc2F)c(O)c2ccccc21	0	-1	64*	0	91	89
CCOC(=O)CC1(NC(=O)c2cc(COc3cccc(OC)c3)on2)CCCCC1	0	0	109	3	nt	nt
CCCc1nnc(NC(=O)CCN2C(=O)c3ccccc3C2=O)s1	0	3	115	6	nt	nt
O=C(Nc1ccccc1)/C(=C\c1ccccc1)NC(=O)c1ccco1	1	3	92	1	nt	nt
CCCCN(C)S(=O)(=O)c1ccc(C(=O)Nc2nnc(C3=COCCO3)o2)cc1	0	-1	118	5	99	110
O=C(Nc1ccc(F)c(F)c1)c1ccc(F)c(S(=O)(=O)N2CCOCC2)c1	0	-6	56*	-4	120	110
C/C(=N\NC(=O)C1CCCC1)c1ccc(Cl)cc1Cl	nt	4	112	-1	nt	nt
CC(=O)N1c2ccc(S(=O)(=O)N(C)C3CCCCC3)cc2CC1C (stereo unspecified)	0	-2	98	-3	nt	nt
CC(C)c1ccc(NC(=O)Cn2c(=O)oc3ccccc32)cc1	-31	-5	65*	4	95	110
Cc1cccc(CN2C(=O)CCSc3ccc(Cl)cc32)c1	0	-6	65*	2	84	96
Cc1[nH]c2ccccc2c1N=Nc1ccccc1F	2	7	65*	6	91	98
CCN(c1ccccc1)S(=O)(=O)c1ccc(C(=O)Nc2nnc(C3CC3)o2)cc1	0	3	99	5	97	90
O=C1C=C(/C=C/C2C=CC=CC2)C[C@@H](c2ccc(Cl)cc2)C1 (stereo partly specified)	nt	-1	104	-3	nt	nt
CN(c1ccccc1)S(=O)(=O)c1ccc(C(=O)Nc2nnc(C3CC3)o2)cc1	0	2	95	2	98	100
CCN(CC)S(=O)(=O)c1ccc2[nH]c(=O)cc(C(=O)Nc3ccccc3N3CCCC3)c2c1	-1	2	106	1	nt	nt
O=C(NC1CCCCCCC1)c1cc([N+](=O)[O-])ccc1Cl	-1	1	63*	9	101	92
Cc1ccc(CSc2ncnc3onc(C)c23)cc1	-1	1	58*	1	112	111
COCCn1c(SCC(=O)Nc2ccc(NC(C)=O)cc2)nc2c([nH]c3ccccc32)c1=O	0	-1	111	-6	nt	nt
C=C(C)CNC(=S)NNC(=O)CCn1c2cc(Cl)ccc2c2ccc(Cl)cc21	0	-2	109	6	94	90
O=C(NN=C1CCCCCC1)c1cn(-c2ccccc2)nc1-c1ccccc1	1	0	64*	1	126	103
O=C(Nc1ccccc1)/C(=C/c1cccnc1)NC(=O)c1ccco1	0	0	62*	3	113	101
O=S(=O)(Nc1nccs1)c1ccc(Br)cc1	0	2	105	7	nt	nt
SMILES	HIF act	LANA-H2B inh	Yeast superoxide	HDAC3 inh	Superoxide pick	DHE fluor count
O=C(c1cccnc1)N1CCN(c2ccc([N+](=O)[O-])cc2Cl)CC1	0	4	115	6	nt	nt
COc1ccccc1N1CCN(Cc2ccc(OC)c(OC)c2OC)CC1	1	0	99	-5	nt	nt
O=c1[nH]c2ccccc2cc1CN(Cc1cccnc1)S(=O)(=O)c1ccc(Cl)cc1	0	20	65*	2	121	104
Cc1ccc(S(=O)(=O)NCC(=O)N(CC(=O)NCC2CCCO2)Cc2ccco2)cc1 (stereo unspecified)	0	1	107	6	nt	nt
Cn1c(C(=O)OC(C(=O)NC2CCCCC2)c2ccncc2)cc2sccc21 (stereo unspecified)	0	-4	108	-2	nt	nt
CCOc1ncccc1C(=O)N1CCN(c2cc(Cl)ccc2C)CC1	0	-5	106	3	90	112
CCCOC(=O)C1=C(C)OC23OC(N)=C(C#N)C12C(=O)c1ccccc13 (stereo unspecified)	0	6	96	5	nt	nt
Cc1ccc(S(=O)(=O)N2c3ccccc3-c3c(ssc3=S)C2(C)C)cc1	-1	-2	105	7	nt	nt
CCOc1ncccc1C(=O)N1CCN(c2cccc(C)c2C)CC1	0	nt	nt	nt	114	107
CCCCn1nc(NC(=O)c2cccs2)c2cc3ccccc3nc21	0	1	65*	16	99	92
CC(C)(C)c1ccc(/C=C/C(=O)c2ccc(NC3=NCCCS3)cc2)cc1	0	-1	46*	3	113	122
CC1CN(CCC(=O)Nc2ccccc2F)CC(C)O1 (stereo unspecified)	0	2	96	-2	nt	nt
Cc1cc(OCC(=O)N(C)C2CCCCC2)cc(C)c1Cl	2	0	56*	7	101	96
Cc1onc(NC(=O)CSCC(=O)O)c1Br	0	-4	102	-6	nt	nt
C=CCn1c(SCC(=O)NC2CCCCC2)nnc1-c1ccc(OC)cc1	1	-6	57*	-5	114	112
O=C(Nc1nc2c(Cl)cccc2s1)C1CC1	2	4	102	-1	nt	nt
COc1cc(C)c(/C=C(\C#N)C(=O)Nc2cccc(C)c2)cc1C(C)C	-1	-3	50*	0	102	95
COc1cccc(NC(C(=O)Nc2cccc(C(C)=O)c2)c2ccccc2)c1 (stereo unspecified)	0	1	60*	-3	94	106
CCn1c2ccccc2c2cc(NC(=O)c3ccc(C)c([N+](=O)[O-])c3)ccc21	1	1	106	6	nt	nt
N#Cc1ccc(N2CCN(C(=O)c3cccc(F)c3)CC2)c(F)c1	0	3	109	-4	99	102
CCN(CC)S(=O)(=O)c1ccc(N2CCCC2)c(NC(=O)Cc2ccc(OC)cc2)c1	0	7	98	-1	105	93
Nc1ccc(S(=O)(=O)Nc2ccc(S(N)(=O)=O)cc2)cc1	0	6	97	-4	118	105
CCCCC(=O)NC(c1ccco1)c1cc(Cl)c2cccnc2c1O (stereo unspecified)	0	3	98	0	nt	nt
O=C(/C=C/c1ccccc1[N+](=O)[O-])NCc1ccccc1Cl	0	-3	64*	-9	116	105
COc1ccc(-n2nnnc2CNC(=O)c2ccc(S(=O)(=O)N3CCOCC3)cc2)cc1	-1	-9	60*	0	107	114
O=C(NCCC1=CCCCC1)c1c(O)nc2ccccn2c1=O	1	-1	64*	1	85	94
CCN1CCN(c2ncnc3sc4c(c23)CCC(C)C4)CC1 (stereo unspecified)	-3	-1	51*	7	99	91
